# In PubChem BioAssay AID651871 (Sanford-Burnham Center for Chemical Genomics, 2012):
# Several values for one entry are separate records, joined by “and”; a condition that tells them apart may be missing. Equal values may be shown once.
# System: H9c2
# Test: protection of cardiomyocytes from stress damage, SAR follow-up, cell-based, panel, H9c2 and HL-1, ATP luminescence, set 2 (AID 651871);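 also: cells exposed to stressor for 2 h before ATP readout; reference of the scale not given here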
# Conditions: H9c2/HL-1 cardiomyocytes, 2-deoxyglucose stress, with 2-deoxyglucose; run 13, at 79 µM (top of the series)
row,SMILES,activity (protection/inhibition)
1,COc1ccc2c(c1OC)C(=O)N1c3ccccc3C(=O)N(Cc3cccc(Cl)c3Cl)C21 (stereo not drawn),81.4% and 89.7% and -5.69%
2,COc1ccc2nc(-c3cc(OC)c(OC)c(OC)c3)cc(C(=O)NCC(=O)Nc3ccc(C(C)=O)cc3)c2c1,86.7%
3,CCOC(=O)c1cccc(NC(=O)CNC(=O)c2cc(-c3cc(OC)c(OC)c(OC)c3)nc3ccccc23)c1,92.9%
